D1 antag – human D1 dopamine receptor antagonism; P21728; HEK293 TREx D1 cells, calcium flux, dopamine EC80; active compounds read low; activity change, negative = inhibition, % at 10 µM; 3.2% of 360,000 active; in the data active = activity change below about -30%
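Cells carrying a force-coupled, tetracycline-inducible human D1 receptor report calcium flux. Each well gets a 10 s baseline, compound with 180 s monitoring, then an EC80 dopamine stimulus with a second 180 s kinetic read.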
D1 ag – agonists of human D1 dopamine receptor | 1% of 360,000 active | AID 504660 | P21728 | HEK293 T-REx D1 cells, calcium flux, agonist mode | activation, % at 2 µM
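Tetracycline-induced HEK293 TREx D1 cells, force-coupled to calcium signalling, were dye-loaded with a no-wash calcium kit. Compound was pin-added after a 10 s baseline. Fluorescence was read kinetically at 1 cycle/s for 180 s, with calcium rises flagged as agonism.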
D1 PAM – enhances dopamine response at the human D1 receptor | P21728 | HEK293 TREx D1 cells, calcium flux, dopamine EC20 potentiation | potentiation, % at 10 µM | 0.036% of 360,000 active; in the data active = potentiation above about 30%
TRHR ag – TRH receptor (human) agonism | TRHR cells, calcium flux fluo-8, FDSS agonist mode | P34981 | 0.18% of 360,000 active | activation, % at 2 µM
Target sequence (P34981 whole entry, looked up): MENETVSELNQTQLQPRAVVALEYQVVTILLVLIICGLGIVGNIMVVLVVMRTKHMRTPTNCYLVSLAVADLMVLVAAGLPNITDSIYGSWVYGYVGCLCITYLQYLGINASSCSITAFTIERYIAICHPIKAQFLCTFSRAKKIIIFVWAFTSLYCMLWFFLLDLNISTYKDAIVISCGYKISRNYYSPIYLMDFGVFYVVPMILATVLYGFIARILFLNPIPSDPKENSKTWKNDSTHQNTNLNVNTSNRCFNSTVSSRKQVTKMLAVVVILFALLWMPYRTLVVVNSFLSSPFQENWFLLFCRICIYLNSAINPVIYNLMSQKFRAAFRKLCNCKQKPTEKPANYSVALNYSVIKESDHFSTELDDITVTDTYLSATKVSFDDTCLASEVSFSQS
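In this calcium-flux screen, cells bearing human TRHR are dye-loaded with fluo-8, baselined for 10 cycles, then exposed to library compounds; positive kinetic calcium responses during the agonist phase mark hits, with TRH as control.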
TRHR PAM – allosteric enhancers of human TRH receptor. TRHR cells, fluo-8 calcium fluorescence, EC20 TRH enhancement. enhancement, % at 2 µM. 0.66% of 360,000 active. AID 493056; in the data active = enhancement above about 30%
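TRHR-expressing cells loaded with fluo-8 calcium dye were read kinetically (ex 480/em 530) during compound addition, then stimulated with an EC20 of TRH (10 nM final). Enhancement of the Gq-mediated intracellular calcium response was scored.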
Large screens that a line does not name were inactive; ! = not active in a repeat. An excerpt weighted towards active compounds, which were near 4.7% of everything screened. Rule as the data show it, unless noted: active = activation above about 30%; inactive = the rest.

CN(C(=O)Cn1ncc2c1-c1ccccc1OC2)c1ccc(Br)cc1	none
CCn1c(COc2ccccc2C)nc2ccccc21	none
O=C(O)CCC(NC(=O)c1ccc(Cl)cc1)C(=O)O (configuration not stated)	D1 antag -32
CN(c1cccc(Cl)c1)S(=O)(=O)c1cccc(C(=O)NN2CCOCC2)c1	D1 antag -37.5 (no result: D1 PAM)
COc1ccc(CCNC(=O)C2CCN(c3nc4ccccc4nc3C(F)(F)F)CC2)c(OC)c1	none
CN1CCN(/N=C/c2ccc(OCc3ccccc3)cc2)CC1	D1 antag -69, D1 ag 32
COc1cc(NC(=O)c2cc(-c3ccccc3)on2)cc(OC)c1OC	none
CCCNC(=O)C1CC(=O)N(c2ccc(OCc3ccc(F)cc3)cc2)C1 (configuration not stated)	D1 antag -36.2
O=c1oc2c(CN3CCN(CCO)CC3)c(O)ccc2cc1-c1ccccc1	none
Cc1cccc(-n2cc(-c3ccccc3)c3c(N4CCC(C)CC4)ncnc32)c1	none
N#Cc1ccccc1OCC(=O)NC(=O)NC1CCS(=O)(=O)C1 (configuration not stated)	none
N#Cc1nc(COc2ccccc2F)oc1NCc1ccc(F)cc1	none
COc1cc(NC(=O)C(NS(=O)(=O)c2ccc3c(c2)CCCC(=O)N3)C(C)C)cc(OC)c1 (configuration not stated)	none
Clc1nc(-c2ccccn2)nc2scc(-c3ccccc3)c12	TRHR PAM 40.2
Cc1ccc(CCNC(=O)CCSCc2ccccc2Cl)cc1	none
Cc1cc(C)nc(NS(=O)(=O)c2ccc(NC(=O)C3COc4ccccc4O3)cc2)n1 (configuration not stated)	D1 antag -60.2
Cc1ccc(N2CCN(S(=O)(=O)c3ccc(F)c(C)c3)CC2)c(C)c1	none
Cc1cc(C)c2c(=O)cc(C(=O)Nc3sc4c(c3C(=O)NCC3CCCO3)CCCC4)oc2c1 (configuration not stated)	none
O=C(COC(=O)[C@H](Cc1ccccc1)NC(=O)c1cccs1)NC1CCCCC1	D1 antag -43
Cc1cccc(N2CCN(Cc3nnc(-c4ccccc4C)o3)CC2C)c1 (configuration not stated)	none
Cc1cc(-c2nnc(-c3cc4ccccc4oc3=O)o2)c(C)n1-c1ccccc1	D1 antag -43
CC(C)(C)C(=O)Nc1ccc2nc(SCCOc3ccccc3Cl)sc2c1	D1 ag 30
COc1ccc(-c2nc3scc(CCNS(=O)(=O)c4ccc(C)cc4)n3n2)cc1	none (no result: D1 antag)
CC(=O)c1c(C)oc2c1cc(NS(=O)(=O)c1ccc(Br)cc1)c1ccccc12	D1 antag -32
CCCNC(=O)Nc1nnc(C2CC2)s1	none
COc1ccc(-n2nc(C(=O)Nc3cccc(Cl)c3)c3c4ccccc4n(C)c3c2=O)cc1Cl	D1 antag -32.5
CCCCN(CC)C(=O)c1nn(C)c2c1CSc1ccccc1-2	none
CC(C)C(=O)Nc1nnc(SCC(=O)Nc2ccc3c(c2)OCO3)s1	D1 antag -41
O=S(=O)(c1ccc(Br)cc1)c1nnn2c1nc(NCc1ccc3c(c1)OCO3)c1sccc12	none
CN(CC(=O)NC(=O)NCc1ccccc1)Cc1ccc(Cl)cc1	none
CC(=O)Oc1ccc(Cl)cc1/C=C/c1cc(OC(C)=O)c2ccccc2n1	D1 antag -63
CN(C)S(=O)(=O)N1CCN(c2cc(Cl)ccc2Cl)CC1	D1 ag 40, TRHR PAM 35
Cc1cc(Br)ccc1NCc1ccccn1	D1 antag -56
COc1cccc(CSc2nc3n(n2)C(c2cccs2)C(C(=O)Nc2ccccc2C)=C(C)N3)c1 (configuration not stated)	none
COc1cccc(NC(=S)N2CCC(Cc3ccccc3)CC2)c1	D1 antag -36.8
COc1ccc(CNC(=O)CCSc2ccc(F)cc2)cc1OC	D1 antag -40
CCOC(=O)N1CCN(C(=O)Cc2c(C(=O)O)n(C)c3ccccc23)CC1	none
COc1ccc(S(N)(=O)=O)cc1C(=O)NCCCN1CCN(c2ccc(C)cc2)CC1	D1 antag -41.6
Cc1ccccc1Nc1nc(N)nc(COC(=O)c2ccc(O)cc2)n1	D1 antag -43
COCc1nc2ccccc2n1Cc1cccc(C)c1	none
CC(NC(=O)c1ccncc1)c1ccc(Cl)cc1Cl (configuration not stated)	none
COc1ccc(C(=O)NNC(=O)c2ccc(C)cc2)cc1S(=O)(=O)N1CCCC1	none
CCCn1cnc2c(sc3nc4c(cc32)CSC(C)(C)C4)c1=O	D1 antag -40.6
Cc1ccc(-c2cc(C(F)(F)F)n3nc(C(=O)Nc4ccc(Cl)c(C(F)(F)F)c4)cc3n2)cc1	none
CCOc1ccc(/C=C/c2nc(C#N)c(N3CCC(C)CC3)o2)cc1	none
CC(C)Nc1nc(Oc2ccc(Cl)cc2Cl)cc(C(F)(F)F)n1	none
Cn1cc(CN2CCC(C(=O)Nc3cccc(-c4cscn4)c3)CC2)cn1	D1 antag -49
ONC(=Nc1ccccc1)c1ccc(Cl)cc1	none
CC(C)c1ccc2nc3sc(C(=O)N4CCc5ccccc5C4)c(N)c3cc2c1	D1 ag 30.6
O=C(NCCCN1CCN(c2ccc(F)cc2)CC1)C1COc2ccccc2C1 (configuration not stated)	none
CNc1cnn(-c2ccccc2)c(=O)c1Cl	D1 antag -70.6
COc1cccc(CNC(=O)c2ccc(C)c(S(=O)(=O)N3CCOCC3)c2)c1	none
CCN(CC)S(=O)(=O)c1ccc(NC(=O)Nc2cccc(C(F)(F)F)c2)cc1	D1 antag -32
CC(Sc1nc2c([nH]c3ccccc32)c(=O)n1-c1ccccc1)c1ccccc1 (configuration not stated)	none
CC1CCN(C(=O)Cn2c(=O)n(CCCCCC(=O)NCc3ccccc3Cl)c(=O)c3sccc32)CC1	none
CC(=O)c1ccc(NC(=O)c2cc(-c3ccc(Cl)c(Cl)c3)on2)cc1	none
CCOc1ccc(NC(=O)Cn2c(=O)n(Cc3ccc(C(=O)NCc4ccc(C)cc4)cc3)c(=O)c3ccccc32)cc1	none
CCOc1ccc(CNC(=O)Cn2nc(C)c3c(C)n(-c4ccc(C)cc4)nc3c2=O)cc1	D1 antag -50!
COc1ccc(C(=O)N2CCC(c3nc(-c4ccc(S(=O)(=O)N5CCCC5)cc4)no3)CC2)cc1	none
COCCCNC(=O)C1CCN(Cc2nc(-c3ccc(OC)c(OC)c3)oc2C)CC1	none
Cc1ccc(NS(=O)(=O)c2ccc(Cl)c(C(=O)Nc3ccccc3-c3nc4ccccc4[nH]3)c2)cc1C	none
Cc1ccccc1CCNC(=O)Cn1ccc2cc(S(=O)(=O)N3CCCC3)ccc21	TRHR PAM 30
CCOC(=O)c1ccc(NC(=O)c2cnc3c(-c4ccc(F)cc4)c(C)nn3c2C)cc1	D1 antag -40
O=C(/C=C/Nc1ccc(F)c(Cl)c1)c1ccco1	D1 antag -37
O=S(=O)(c1ccc2ccccc2c1)N1CCN=C1SCc1cccnc1	D1 antag -34

Source: PubChem
